In the library only some 32% were active in any assay of this set; here they are far more common.
CYP2C9 act: human CYP2C9 activators, primary screen, biochemical, luminescence; activation factor at 5 µM; Cytochrome P450 2C9 (Homo sapiens), P11712; recombinant CYP2C9, luciferin-H conversion; active compounds read high; factor 1 = untreated enzyme, 0 = blocked; AID 1024, 2008; actives 1.4% (n = 96,000);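 active = activation factor of 2 or more for CYP2C9 at a 5 µM dose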;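 note: 0 = sulfaphenazole-blocked wells and 1 = vehicle-only wells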
Target sequence (P11712 whole entry, looked up): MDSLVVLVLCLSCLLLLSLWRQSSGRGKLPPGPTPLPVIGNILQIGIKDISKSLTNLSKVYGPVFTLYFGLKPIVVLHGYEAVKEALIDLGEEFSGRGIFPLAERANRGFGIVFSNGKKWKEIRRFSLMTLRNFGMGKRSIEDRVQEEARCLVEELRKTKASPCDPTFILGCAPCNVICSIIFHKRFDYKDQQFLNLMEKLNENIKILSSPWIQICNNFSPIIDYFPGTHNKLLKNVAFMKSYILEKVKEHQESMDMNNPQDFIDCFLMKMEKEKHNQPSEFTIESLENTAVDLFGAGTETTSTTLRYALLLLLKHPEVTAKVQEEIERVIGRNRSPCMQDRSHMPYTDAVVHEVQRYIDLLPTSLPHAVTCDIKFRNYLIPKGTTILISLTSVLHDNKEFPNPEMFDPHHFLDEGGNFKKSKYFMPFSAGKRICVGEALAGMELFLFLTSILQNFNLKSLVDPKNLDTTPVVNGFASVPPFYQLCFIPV
PostGolgi yeast: phenotypic screen on post-Golgi transport, primary screen; post-Golgi transport phenotypic cell assay; inhibition, % at 10 µM; actives 0.9% (n = 98,000); AID 739, 2007;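 note: yeast cells grown in 1536-well plates; yeast grown about 18 h at 30C before absorbance read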
CYP2C19 inhib: blockers of cytochrome P450 2C19 activity – biochemical, luminescence, ADME assay, primary screen; inhibition, % at 5 µM; AID 778, 2007; CYP2C19 Supersomes, luciferin-H EGE luminescence, 30 min; actives 21% (n = 96,000); P33261;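 active = CYP2C19 inhibition above a set limit at 5 µM in the primary screen, cut at about 50% in these data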;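 note: plate controls were negative control wells for no effect and 2.5 mM tranylcypromine positive control for full effect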
CYP2C9 inh: blockers of cytochrome P450 2C9 activity – biochemical, luminescence, ADME assay, primary screen. CYP2C9 Supersomes, luciferin-H conversion. actives 20% (n = 96,000). P11712. inhibition, % at 5 µM. AID 777, 2007;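 active = blocking of liver enzyme CYP2C9 beyond about 50% at 5 µM, limit read from the data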
PostGolgi ctrl: growth inhibition of yeast control strain, primary screen, counter-screen for post-Golgi transport modulator project | AID 738, 2007 | inhibition, % at 10 µM | efflux-deficient yeast background strain, growth absorbance A615, 16 h | actives 5% (n = 98,000)
CYP2C19 activ: human CYP2C19 activators, primary screen, biochemical, luminescence; recombinant CYP2C19, luciferin-H EGE luminescence; active compounds read high; 0 = fully inhibited enzyme, 1 = untreated enzyme; Cytochrome P450 2C19 (Homo sapiens), P33261; activation factor at 5 µM; 96,000 tested, under 10 active;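 active = activation factor of at least 2 at 5 µM in the primary screen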;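 note: 0 = wells with 2.5 mM tranylcypromine and 1 = vehicle-only wells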
An asterisk follows results filed as active; . = no result given. Cut-off read from the data, not from the text of the source, unless noted: active = inhibition above about 30%; inactive = the rest.

SMILES	CYP2C9 act	PostGolgi yeast	CYP2C19 inhib	CYP2C9 inh	PostGolgi ctrl	CYP2C19 activ
COc1cccc(NC(=O)c2ccc3c(c2)N(CC(=O)N2CCCCC2)C(=O)C(C)(C)O3)c1	0.4	-2	12	64*	-6	0.9
Cc1[nH]c(=O)[nH]c(=O)c1S(=O)(=O)N1CCN(c2ccccc2F)CC1	1	20	1	2	3	1
Cc1ccc2[nH]c(=O)c(CN(CCc3ccccc3)C(=O)N3CCOCC3)cc2c1	0.9	-13	0	12	-2	1
Cc1nc2ccc(S(=O)(=O)NCC(=O)N3CCN(c4ccccc4)CC3)cc2s1	1	7	-5	3	3	1.1
COc1cccc(C2=NOC(C(=O)Nc3ccc(C(C)=O)cc3)C2)c1 (centres undefined)	0.8	3	16	22	14	0.8
Cc1noc(NS(=O)(=O)c2ccc(N/C=C/C(=O)c3cccnc3)cc2)c1C	1.1	-15	-10	-9	0	1.1
Cc1cc(NC(=O)CCOc2ccccc2)no1	0.8	.	26	18	.	0.7
CCCOc1ccc(N2C(=O)C3ON(c4ccccc4)C(c4ccc(O)c(OC)c4)C3C2=O)cc1 (centres undefined)	0.5	-2	33	46	-4	0.7
CC(=O)c1cc2c(cc1NS(=O)(=O)c1ccccc1)OCO2	2.8*	8	88*	-177	18	0.1
CCN(C(=O)c1cn(C)c(=O)c2cc(OC)c(OC)cc12)c1cc(OC)ccc1OC	1	-4	-3	-2	14	1
O=C(Nc1nnc(CCN2CCOCC2)s1)C1CCCCC1	1	-1	-1	0	-6	1
COc1cccc(C(=O)NCc2ccc(-c3nc4ccccc4s3)cc2)c1	0.2	-4	39	82*	3	0.6
O=C(O)CCC(=O)NCc1ccc(F)cc1	0.5	13	8	49	7	0.9
COc1ccc(S(=O)(=O)N(C)CC(=O)N2CCN(Cc3ccccc3)CC2)cc1C	2.4*	11	32	-137	3	0.7
CC1(C)C(c2ccc(Cl)cc2)=[N+]([O-])C2(CCCC/C2=N\O)N1O (centres undefined)	1	3	27	4	1	0.7
CCOC(=O)c1ccc(NC(=O)CC2COc3ccccc3O2)cc1 (centres undefined)	0.4	4	25	63*	32*	0.7
COC(=O)CN(c1ccccc1)S(=O)(=O)c1ccc(F)cc1	.	-1	.	.	2	.
CC(/C=C/c1ccccc1)=N\NC(N)=S	0.9	3	19	14	2	0.8
O=C(Nc1nncs1)C1COc2ccccc2O1 (centres undefined)	0.7	-4	3	28	6	1
O=c1[nH]ncc2c3ccccc3n(Cc3ccc(F)cc3)c12	0.3	-1	46	72*	1	0.5
C=CCONC(=O)c1cc(OCC(F)(F)F)ccc1OCC(F)(F)F	0.1	0	29	87*	8	0.7
CCOc1ccc(OCCSc2nnnn2-c2ccccc2)cc1	0.5	-5	31	50*	20	0.7
COc1ccc(OCCCc2c(C)n[nH]c2C)cc1	0.3	2	85*	69*	1	0.2
COc1ccc(S(=O)(=O)N2CCCC2C(=O)Nc2ccc(C)cc2)cc1 (centres undefined)	0.5	-6	76*	54*	4	0.2
Cc1ccnn2cc3c(=O)n(C)c(=O)n(C)c3c12	0.8	16	-2	17	-3	1
SMILES	CYP2C9 act	PostGolgi yeast	CYP2C19 inhib	CYP2C9 inh	PostGolgi ctrl	CYP2C19 activ
O=C(CCSc1ccccc1)N1CCN(C(=O)c2ccco2)CC1	0.8	-11	25	20	-1	0.7
O=C(Nc1ccc(F)cc1)N1CCN(c2ccc3nnc(-c4ccc(F)cc4)n3n2)CC1	0.4	7	50*	55*	1	0.5
CCc1c(C(=O)O)[nH]c2ccc(Br)cc12	0.7	-4	-2	26	15	1
CC(=O)c1c(C)n(-c2ccccc2)c2ccc(O)cc12	0.5	-8	82*	49	7	0.2
CCC(C)Sc1nc2c(c(=O)[nH]c(=O)n2C)n1CCc1ccccc1 (centres undefined)	.	-5	.	.	20	.
CC(C)NC(=O)c1ccccc1NC(=O)CCS(=O)(=O)Cc1ccccc1	0.2	-1	4	76*	0	1
CCOC(=O)CC1(CC(=O)OCC)NC(=O)c2c(C)sc(C(=O)OCC)c2N1	0.5	0	96*	48	12	0
CCc1nc(C)cn1S(=O)(=O)c1cc(C)c(OC)cc1C	1.1	-2	62*	-14	0	0.4
N#C/C(=C\c1ccccc1Cl)C(=O)NC(=O)Oc1ccccc1	1.2	-5	-1	-23	1	1
CC(C)(C)c1ccccc1OCCOCCSc1ncccn1	1.2	-7	-35	-18	3	1.4
CCCCN(CCCC)C(=O)/C=C/c1cccc([N+](=O)[O-])c1	0.4	-5	72*	60*	9	0.3
CC(C)Cc1nnc(NC(=O)CCN2C(=O)c3ccccc3C2=O)s1	0.8	2	3	24	2	1
Cc1nc(C(=O)N(C)C)nn1-c1ccc(Cl)cc1Cl	0.5	-3	-2	48	3	1
O=C(CS(=O)(=O)Cc1ccccc1)Nc1ncccn1	1	0	13	5	3	0.9
CCCn1c(-c2cc(OC)c(OC)c(OC)c2)nc2nc3ccccc3nc21	.	-1	.	.	8	.
CCOC(=O)CCSc1nc(C)cc(C(F)(F)F)c1C#N	0.7	11	61*	29	-6	0.4
O=C(CCCSc1nnc(SCCCC(=O)c2ccc(F)cc2)s1)c1ccc(F)cc1	0.2	-5	56*	76*	7	0.4
CN(C)Cc1nc2ccccc2c(=O)n1Cc1nc(C(C)(C)C)cs1	0.1	0	82*	93*	-2	0.2
O=C(Cn1cc([N+](=O)[O-])cn1)Nc1ccn(Cc2c(F)c(F)c(F)c(F)c2F)n1	0.7	0	30	26	-1	0.7
COc1cccc(/C(O)=C2/C(=O)C(=O)N(Cc3cccnc3)C2c2ccco2)c1 (centres undefined)	0.1	3	14	89*	-7	0.9
OCCSc1nc(-c2cccnc2)nc2ccccc12	0.1	2	63*	90*	38*	0.4
C=CCn1c(=NC(=O)C2CCCCC2)sc2cc(NC(C)=O)ccc21	0.3	-7	15	68*	14	0.8

Source: PubChem BioAssay (several laboratories)
